{"source": "PubChem BioAssay (NCATS)", "note": "A number with no mark means an inactive call. Calls come from the whole dose curve; as a rule, active = well fitted curve in the direction sought with a large enough effect; inconclusive = small, poorly fitted or top-dose-only effect, or effect the other way, or another doubt; inactive = no such curve, though single readings can be large or run the other way."}
{"assay": "qHTS for inhibitors of adenylyl cyclases using a fission yeast platform: a pilot screen against the NCATS LOPAC library (AID 1347410)", "details": "S. pombe CHP2027, fbp1-GFP fluorescence, 18 h, yeast expressing mammalian AC9 and human GNAS; series mostly up to 57.5 µM; activity, positive = inhibition (GFP gain): at the top concentration", "text": "PI: Charles S. Hoffman Ph.D\nBoston College, 140 Commonwealth Ave., Chestnut Hill, MA\nAssay Development and Screening Technology Laboratory (ADST)\nNational Center for Advancing Translational Sciences (NCATS), Rockville, MD\nNational Institute of Health (NIH), Bethesda, Maryland\nThe fission yeast Schizosaccharomyces pombe uses a cAMP signaling pathway to link glucose-sensing to Protein Kinase A activity in order to regulate cell growth, sexual development, gluconeogenesis, and exit from stationary phase. Here, we describe the successful functional expression of all ten mammalian adenylyl cyclase (AC) genes, along with the human GNAS G-alpha gene in this organism. By measuring expression of a PKA-repressed fbp1-GFP reporter together with direct measurements of intracellular cAMP levels, one can detect both basal AC activity from all ten AC genes as well as GNAS-stimulated activity from eight of the nine transmembrane ACs (tmACs; AC2-AC9).\nFurther confirmation and validation of active compounds lead to the identification of diphenyleneiodonium chloride (DPI) as an inhibitor of basal AC activity. This fluorescence based fbp1-GFP-GNAS screening technology could facilitate the development of therapeutic compounds that target GNAS or the ACs, an area in which there is significant unmet need.\nThe gain-of-signal output is not substantially affected by cytotoxic compounds within the library.\nGetz RA, et al., A fission yeast platform for heterologous expression of mammalian adenylyl cyclases and high throughput screening, Cellular Signaling, 2019, 60: 114-121. doi.org/10.1016/j.cellsig.2019.04.010.\nPROTOCOL TABLE (as described by Inglese J, Shamu CE and Guy RK. 2007)\nSEQUENCE No. (e.g., 1, 2, 3, etc.); […] (e.g., Cells, Incubation, Reagent, etc.); VALUE; DESCRIPTION.\n1; Dispense growth medium; 2 uL; black, clear bottom, low base, 1536-well Aurora assay plate.\n2; Compounds and control; 23 nL; Kalypsis pin tool (Wako USA) equipped with a 1536-well pin head to transfer to the assay plates.\n3; Dispense yeast cells; 2 uL; CHP2027 cells.\n4; Incubation; 18 hours (dark at 30C); Non-humidified microbial incubator.\n5; Detector; 425V; Fluorescence; laser scanning cytometry.\nNOTES (numbers refer to Sequence numbers above)\n1. S. pombe growth medium EMM containing histidine, lysine, and uracil was initially dispensed into the assay plate to avoid yeast contamination using a Multidrop Combi dispenser (Thermo Fisher Scientific).\n2. 10 mM stock solution of DPI (Sigma-Aldrich D2926) dissolved in DMSO was used as a 16-point dose response positive control, while 1.11 mM DPI stock solution was used as a single point max response positive control. Solvent DMSO was used as the negative control. Control DPI was transferred as a single-dose (column 3; rows 1-32; 1.11 mM stock), and multi-dose (column 4; rows 1-32; 10mM stock; 1:1.5 dilution; 16pnt titration) positive controls. Vehicle control DMSO was pinned into column 1-2, rows 1-32. Lopac compounds were pinned into columns 5-48 resulting to a final concentration range 57 µM to 78.4 nMControl DPI stock (10 mM) was prepared by dissolving 10 mg in 3.18 mL DMSO; while 1.11 mM DPI stock was prepared by mixing 100 uL of 10 mM DPI with 800 uL DMSO. To create the control plates, we initially start with a 384-well compound working plate. With a repeater pipette, (a.) 16 uL/well of 1.11 mM DPI was added to column 3; (b.) 16 uL/well of DMSO was added into rows 2-16 of column 4; (c.) 50 uL/well of DPI added to rows 1 and 2 of column 4; (d.) 32 uL serial dilution (two-thirds-fold) from rows 2 to 16 of column 4 with manual pipette. From the 384-well compound working plate, 7 uL of respective control compound was transferred to respective columns of the 1536-well compound plate using a multichannel pipette.\n3. S. pombe CHP2027 (AC9-GNAS-PDE4D2) expressing fbp1-GFP cells were grown at 30C in EMM medium containing histidine, lysine, and uracil. […]", "units": {"activity, positive = inhibition (GFP gain)": "%"}}
{"smiles": "O=c1[nH]ccc2c(O)cccc12", "activity, positive = inhibition (GFP gain)": -0.141}
{"smiles": "NCC(O)c1ccc(O)c(O)c1", "note": "(stereo not given)", "activity, positive = inhibition (GFP gain)": -0.438}
{"smiles": "N[C@@H](CCCC(=O)O)C(=O)O", "activity, positive = inhibition (GFP gain)": 0.517}
{"smiles": "N=C(N)SCCc1cnc[nH]1", "activity, positive = inhibition (GFP gain)": 0.183}
{"smiles": "Nc1nc2[nH]c(=O)cnc2c(=O)[nH]1", "activity, positive = inhibition (GFP gain)": 0.174}
{"smiles": "CN1CCc2cc(Cl)c(O)cc2[C@@H](c2ccccc2)C1", "activity, positive = inhibition (GFP gain)": 0.179}
{"smiles": "CC(/C=C/c1cccc(Oc2ccc(F)cc2)c1)N(O)C(N)=O", "note": "(stereo not given)", "activity, positive = inhibition (GFP gain)": 1.72}
{"smiles": "O=C1OC(=O)C2C3CCC(O3)C12", "note": "(stereo not given)", "activity, positive = inhibition (GFP gain)": -0.438}
{"smiles": "COc1ccccc1N1CCN(CCCCNC(=O)c2ccc3ccccc3c2)CC1", "activity, positive = inhibition (GFP gain)": 0.248}
{"smiles": "NC1CONC1=O", "note": "(stereo not given)", "activity, positive = inhibition (GFP gain)": -0.438}
{"smiles": "Cc1cccc(C2CN(C)CCc3c2cc(O)c(O)c3Cl)c1", "note": "(stereo not given)", "activity, positive = inhibition (GFP gain)": -0.438}
{"smiles": "N[C@H](C(=O)O)c1cc(O)cc(O)c1", "activity, positive = inhibition (GFP gain)": -0.438}
{"smiles": "CCCC[C@@]1(C2CCCC2)Cc2cc(OCC(=O)O)c(Cl)c(Cl)c2C1=O", "activity, positive = inhibition (GFP gain)": -0.438}
{"smiles": "C[C@H]1CC2C3CCC4=CC(=O)C=C[C@]4(C)[C@@]3(Cl)[C@@H](O)C[C@]2(C)[C@@]1(O)C(=O)CO", "note": "(stereo not given in full)", "activity, positive = inhibition (GFP gain)": -0.438}
{"smiles": "O=C(O)C1=CCCNC1", "activity, positive = inhibition (GFP gain)": 0.0534}
{"smiles": "NC(C(=O)N[C@@H]1C(=O)N2C(C(=O)O)=C(Cl)CS[C@H]12)c1ccccc1", "note": "(stereo not given in full)", "activity, positive = inhibition (GFP gain)": -0.438}
{"smiles": "COc1cc(CNC(=O)CCCCCCC(C)C)ccc1O", "activity, positive = inhibition (GFP gain)": -0.438}
{"smiles": "CC(C)C[C@H](NC(=O)C1OC1C(=O)O)C(=O)NCCCCN=C(N)N", "note": "(stereo not given in full)", "activity, positive = inhibition (GFP gain)": -0.438}
{"smiles": "N=C(N)SCCN", "activity, positive = inhibition (GFP gain)": -0.438}
{"smiles": "CCCn1c(=O)c2c(ncn2C)n(CCC)c1=O", "activity, positive = inhibition (GFP gain)": -0.438}
{"smiles": "CNCCc1cnc(CCC(c2ccccc2)c2ccccc2)[nH]1", "activity, positive = inhibition (GFP gain)": 0.206}
{"smiles": "C=C1C[C@@]23CC[C@H]4[C@@](C)(CCC[C@@]4(C)C(=O)OC4OC(CO)C(O)C(O)C4O)[C@@H]2CC[C@]1(OC1OC(CO)C(O)C(O)C1OC1OC(CO)C(O)C(O)C1O)C3", "note": "(stereo not given in full)", "activity, positive = inhibition (GFP gain)": -0.438}
{"smiles": "CCCc1c(-c2ccc(O)cc2)nn(-c2ccc(O)cc2)c1-c1ccc(O)cc1", "activity, positive = inhibition (GFP gain)": 0.322}
{"smiles": "CN1C2CCC1CC(OC(c1ccccc1)c1ccccc1)C2", "note": "(stereo not given)", "activity, positive = inhibition (GFP gain)": -0.438}
{"smiles": "O[Si](CCCN1CCCCC1)(c1ccc(F)cc1)C1CCCCC1", "note": "(stereo not given)", "activity, positive = inhibition (GFP gain)": -0.438}
{"smiles": "CC(C)[C@@H]1CC[C@@H](C)C[C@@H]1P(=O)(c1ccccc1)c1ccccc1", "activity, positive = inhibition (GFP gain)": 0.188}
{"smiles": "CCCCCC(O)CCCC(=O)O", "note": "(stereo not given)", "activity, positive = inhibition (GFP gain)": -0.438}
{"smiles": "Cc1ccccc1/C=C/C1=NCCN1", "activity, positive = inhibition (GFP gain)": -0.438}
{"smiles": "O=c1[nH]c2cc(Cl)ccc2c(O)c1-c1ccc(Oc2ccccc2)cc1", "activity, positive = inhibition (GFP gain)": -0.438}
{"smiles": "CN(C)C(=O)/N=N/C(=O)N(C)C", "activity, positive = inhibition (GFP gain)": -0.438}
{"smiles": "NCCS(=O)O", "activity, positive = inhibition (GFP gain)": -0.438}
{"smiles": "CCCCC[C@H](CC(=O)NO)C(=O)N[C@H](C(=O)N1CCC[C@H]1CO)C(C)C", "activity, positive = inhibition (GFP gain)": -0.438}
{"smiles": "Clc1nccc2c1ccc1ccccc12", "activity, positive = inhibition (GFP gain)": -0.438}
{"smiles": "N=S(=O)(O)Cc1noc2ccccc12", "activity, positive = inhibition (GFP gain)": 0.151}
{"smiles": "N[C@@H](Cc1c[nH]c2ccccc12)C(=O)O", "activity, positive = inhibition (GFP gain)": -0.0534}
{"smiles": "C=C1C[C@@]23CC[C@H]4[C@@](C)(CCC[C@@]4(C)C(=O)O)[C@@H]2CC[C@]1(O)C3", "activity, positive = inhibition (GFP gain)": -0.438}
{"smiles": "CC(N)(Cc1ccc(O)cc1)C(=O)O", "note": "(stereo not given)", "activity, positive = inhibition (GFP gain)": 2.36}
{"smiles": "N#Cc1cc2nc(O)c(O)nc2cc1[N+](=O)[O-]", "activity, positive = inhibition (GFP gain)": 3.05}
{"smiles": "NCCCNCCCCNCCCN", "activity, positive = inhibition (GFP gain)": -0.438}
{"smiles": "Oc1cc(O)c2c(c1)O[C@H](c1ccc(O)c(O)c1)[C@@H](O)C2", "activity, positive = inhibition (GFP gain)": -0.438}
